Compounds without any hit were thinned out: in the full panel of roughly 79,000, 15% have a hit. Values without a mark were called inactive. The source made the active and inactive calls. No stated cut-off is given here; in the data, active means growth inhibition above about 70%; inactive means the rest.

Here are results for 22 molecules from PubChem BioAssay (NCI).

A short description of test [1]: NCI Yeast Anticancer Drug Screen. Data for the rad50 strain (AID 155).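 Further: 0% = growth of vehicle-only cultures of the same strain.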 The settings on record: S. cerevisiae rad50 strain growth inhibition; at 50.0 µM; stronger effect = higher value. The essentials: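 Yeast carrying a defined DNA repair defect were exposed to test compounds, and growth was compared with vehicle-treated controls to give percent inhibition.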
Test [2] can be described thus: NCI Yeast Anticancer Drug Screen. Data for the mec2-1 strain (AID 157). The settings on record: S. cerevisiae mec2-1 strain, at 50.0 µM, stronger effect = higher value. The procedure, abridged:
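mec2-1 yeast strain, carrying an alteration in DNA damage repair or cell cycle control, was exposed to compounds; growth inhibition was measured relative to vehicle-treated controls.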

A short description of test [3]: NCI Yeast Anticancer Drug Screen. Data for the sgs1 mgt1 strain (AID 161).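 Further: 0% = growth of cultures given vehicle only.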 The settings on record: S. cerevisiae sgs1 mgt1 strain, at 50.0 µM, stronger effect = higher value. The essentials:
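Percent growth inhibition was derived by comparing compound-exposed mutant yeast with vehicle-exposed cultures. The strain carries alterations in DNA damage repair.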

Test [4] can be described thus: NCI Yeast Anticancer Drug Screen. Data for the cln2 rad14 strain (AID 165).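 Further: 0% = growth equal to vehicle treated cultures.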 The note with it: S. cerevisiae cln2 rad14 strain, at 50.0 µM, stronger effect = higher value. The essentials:
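Yeast carrying cln2 and rad14 alterations (cell cycle control and DNA damage repair) were exposed to compounds. Growth inhibition was measured against vehicle-treated controls.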

Test [5] is described as follows: NCI Yeast Anticancer Drug Screen. Data for the bub3 strain (AID 167). The note with it: S. cerevisiae bub3 mutant strain, at 50.0 µM, stronger effect = higher value. The essentials: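 Compounds were applied to a genetically altered yeast strain carrying a cell-cycle control defect. Growth inhibition was scored against vehicle-treated controls.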
A short description of test [6]: NCI Yeast Anticancer Drug Screen. Data for the mlh1 rad18 strain (AID 175). The settings on record: S. cerevisiae mlh1 rad18 strain growth inhibition; at 50.0 µM; stronger effect = higher value. The procedure, abridged: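 Growth inhibition of the yeast strain was measured after compound exposure and expressed relative to vehicle-treated controls. The strain carries defined defects in DNA damage repair.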

In the case of `CC1=C2C(C)CC3OC(=O)C(C)C3C(O)C2CC1=O` (configuration not stated), the growth inhibition in test [1] is 5.8%; in test [2], -7.5%; in test [3], 1.2%; in test [4], -40.8%; in test [5], -8%; in test [6], -5.75%.

Take `CCCCCC/C(CC(=O)CCC(=O)NCCc1ccccc1)=N\NC(=O)c1ccc2ccccc2c1O`: the growth inhibition in test [1] was 25%; in test [2], 20.2%; in test [3], 32.6%; in test [4], -49.2%; in test [5], 2.5%; in test [6], 45.5%.

Take `CCCCCCCC(=O)NNCc1ccccc1`: the growth inhibition in test [1] was -16.1%; in test [2] it was 33.2%; in test [3] it was 15.6%; in test [4], 3.35%; in test [5], 15.9%; in test [6] it was 6.9%.

For `O=C1Nc2ncnc(Cl)c2Cc2ccccc21`, the growth inhibition was -2.6% in test [1]; -6.9% in test [2]; -0.75% in test [3]; -12.9% in test [4]; -6.15% in test [5]; -12.1% in test [6].

For `C=CCN1C(=O)C(c2ccccc2)(c2ccccc2)NC1=S`, the growth inhibition in test [1] is 1.7%; in test [2], -32.9%; in test [3] it was -32.1%; in test [4] it was -20.1%; in test [5] it was -30.6%; in test [6] it was -41.1%.

With `O=C(C#Cc1ccccc1)N1c2ccccc2CC1c1c[nH]c2ccccc12` (configuration not stated), the growth inhibition in test [1] is -7.25%; in test [2], -6.2%; in test [3], 0.7%; in test [4], 2.55%; in test [5] it was -2.8%; in test [6], -6.85%.

In the case of `Cc1nc(N)[nH]c(=O)c1N`, the growth inhibition in test [1] is 13.9%; in test [2] it was 3.4%; in test [3], 8.25%; in test [4] it was 11.8%; in test [5] it was -7.8%; in test [6], 8.6%.

On to `O=C(O)C(=O)C(=O)O`, for which the growth inhibition is -23% in test [1]; -41.8% in test [2]; -9.65% in test [3]; -10.1% in test [4]; -1.45% in test [5]; -5.45% in test [6].

For the molecule `COc1ccc(CN2CCCN(Cc3ccc(OC)cc3)C2c2ccc([N+](=O)[O-])cc2)cc1`, the growth inhibition in test [1] was -0.3%; in test [2], 14.8%; in test [3] it was 12.8%; in test [4], -18.7%; in test [5] it was 32.9%; in test [6], -16.6%.

`C=CCOc1cc(=O)[nH]c2ccccc12`: the growth inhibition is -14.1% in test [1]; -4.4% in test [2]; -0.9% in test [3]; -51.1% in test [4]; -0.45% in test [5]; 2.9% in test [6].

As for `CC(=O)c1ccc2cc(Cl)ccc2c1`, the growth inhibition in test [1] is 30.2%; in test [2], 3.45%; in test [3], 3.5%; in test [4], -29.9%; in test [5] it was 0.35%; in test [6] it was 4.2%.

Consider `C/C(=C\c1ccccc1)C(O)C(=O)c1nc2ccc(Cl)cc2[nH]c1=O` (configuration not stated), for which the growth inhibition is 10.3% in test [1]; -15.4% in test [2]; 6.15% in test [3]; 26% in test [4]; -14.2% in test [5]; 6.55% in test [6].

Consider `CCOC(=O)c1ccc(NC(=O)Sc2ccccc2C)cc1`, for which the growth inhibition in test [1] was 5.55%; in test [2], 12.9%; in test [3], 11.3%; in test [4] it was 7.5%; in test [5] it was 28%; in test [6] it was 13.6%.

As to `N=C1N=Nc2nc(CC(=O)c3ccc(Cl)cc3Cl)c(O)n21`, the growth inhibition in test [1] was -9.8%; in test [2], -8.35%; in test [3], 1.05%; in test [4], -31.5%; in test [5] it was -11.8%; in test [6], -37.6%.

Take `Cc1cc2c(s1)C(=O)c1sccc1C2=O`: the growth inhibition in test [1] is 89.7% (active); in test [2], 90.8% (active); in test [3], 89.8% (active); in test [4] it was 91.5% (active); in test [5], 87.2% (active); in test [6] it was 89% (active).

`CSc1nc(NC2OCC(O)C(O)C2O)c(Br)c(=O)n1C` (configuration not stated): the growth inhibition in test [1] is 9.05%; in test [2], 15.8%; in test [3], -0.75%; in test [4] it was 1.95%; in test [5], 6.3%; in test [6], 36%.

Regarding `O=[N+]([O-])c1ccc(O)c(O)c1`, the growth inhibition in test [1] is -23.6%; in test [2] it was -1.7%; in test [3] it was -10%; in test [4], 12.8%; in test [5], 5.6%; in test [6] it was -6.85%.

On to `O=C(O)CCCC1(CCCC(=O)O)OCCO1`, for which the growth inhibition in test [1] is 9.6%; in test [2], -4.45%; in test [3], -22.9%; in test [4], -60.5%; in test [5], -13.8%; in test [6], -2.8%.

Regarding `COC(=O)C1(C)CCCC2(C)C3CCC(C(C)C)CC3CCC12` (configuration not stated), the growth inhibition in test [1] was 24.9%; in test [2], -12.8%; in test [3] it was 20.1%; in test [4], -12.6%; in test [5], -5.9%; in test [6] it was 8.65%.

Regarding `CC(C)CN(CC(C)C)C(=O)C1CCCC[C@@H]1C(=O)O` (some centres not stated), the growth inhibition in test [1] is 16.9%; in test [2] it was 15.2%; in test [3], 5.8%; in test [4], 18.7%; in test [5], 16.4%; in test [6], 22.4%.

Regarding `NC(=O)[C@@H]1CCCN1C(=O)c1cccnc1`, the growth inhibition was -14.9% in test [1]; -18.2% in test [2]; -12.9% in test [3]; -14.7% in test [4]; 4.75% in test [5]; -13% in test [6].

With `CCOC(=O)CCC(NC(=O)c1ccc(NC)c([N+](=O)[O-])c1)C(=O)OCC` (configuration not stated), the growth inhibition in test [1] is 58.9%; in test [2], -1.9%; in test [3], 11.4%; in test [4], 18.8%; in test [5], 4%; in test [6] it was 0.8%.
